# H9c2 protect: myocardial damage modulation in H9c2 cells; H9c2 cardiomyocytes, H2O2 injury protection, ATPLite, 2 h; protection from H2O2 cell death, % at 20 µM; hit rate 0.63% among 360,000;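 active means compounds giving at least 50% protection of heart cells from peroxide-induced death in the single-dose screen, raw or plate-pattern-corrected value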;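 further: 0% = DMSO wells with peroxide and 100% = DMSO wells without peroxide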
# Jurkat NFkB inh: inhibitors of the PMA/ionomycin-induced NF-kB reporter in Jurkat cells | hit rate 0.53% among 330,000 | inhibition, % at 4 µM | PMA/ionomycin-induced NF-kB luciferase reporter, luminescence | AID 435003; in the data active means inhibition above about 50%
# TAG inh: triacylglycerol accumulation inhibition. H9c2 cells, Nile Red lipid (TAG) fluorescence; cells loaded with 200 µM oleic acid. inhibition, % at 12.5 µM. hit rate 0.66% among 230,000. AID 651582;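 active means pattern-corrected inhibition of lipid staining of at least 50% with the nuclear-stain viability signal not falling by more than 50%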;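 further: 0% = DMSO wells and 100% = triacsin C control wells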
# Gli-Sufu antag: Gli-Sufu pathway antagonism; Sufu-KO-LIGHT fibroblasts, Gli luciferase reporter luminescence; inhibition, % at 5 µM; hit rate 0.74% among 340,000; AID 588413;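 active means inhibition above about 55%, limit read from the data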;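 further: 0% = DMSO-treated cells and 100% = wells with medium but no cells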
# 697 NFkB inh: lowers PMA/ionomycin-induced NF-kB signal in 697 B cells. 697 B-cell NF-kB luciferase reporter, 16 h. inhibition, % at 4 µM. hit rate 0.33% among 330,000; in the data active means inhibition above about 35%
# COUP-TFII inh: inhibitors of human COUP-TFII (NR2F2). hit rate 0.7% among 370,000. P24468. inhibition, % at 8.6 µM. AID 686940. HEK293T NGFI-A luciferase reporter, luminescence;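 active means inhibition above a per-plate cutoff, mean inhibition of test wells between control levels plus 3 SD, cut at about 38% in these data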;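 further: cells cotransfected with COUP-TFII expression vector driving the NGFI-A reporter; 0% = median of COUP-TF2 test wells and 100% = reporter-only cells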
# Target sequence (P24468 whole entry, looked up): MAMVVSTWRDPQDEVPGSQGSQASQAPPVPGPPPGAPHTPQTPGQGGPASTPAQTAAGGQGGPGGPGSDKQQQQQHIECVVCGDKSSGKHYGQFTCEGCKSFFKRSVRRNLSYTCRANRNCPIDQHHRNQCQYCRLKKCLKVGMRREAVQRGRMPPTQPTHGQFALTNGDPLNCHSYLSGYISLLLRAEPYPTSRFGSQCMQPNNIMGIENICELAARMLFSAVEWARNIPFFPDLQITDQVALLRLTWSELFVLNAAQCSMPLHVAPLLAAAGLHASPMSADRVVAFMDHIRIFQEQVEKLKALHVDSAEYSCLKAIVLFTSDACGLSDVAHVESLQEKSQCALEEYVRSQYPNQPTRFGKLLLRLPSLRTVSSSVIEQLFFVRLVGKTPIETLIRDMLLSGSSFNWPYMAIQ
# 697 NFkB conf: lowers PMA/ionomycin-induced NF-kB signal in 697 B cells | inhibition, % at 4 µM | hit rate 35% among 2,000 | AID 449746 | shares compounds with 697 NFkB inh | 697 B-cell NF-kB luciferase, 16 h; in the data active means inhibition mostly above about 28%, no sharp cut-off; inactive means mostly below about 22%
# * hit, by the source's call; i = inactive; nt = not tested or not shown. Shown are actives, neighbours in structure and some others; about 2.6% of the full set was active somewhere.
SMILES,H9c2 protect,Jurkat NFkB inh,TAG inh,Gli-Sufu antag,697 NFkB inh,COUP-TFII inh,697 NFkB conf
CC(C)(C)CCN1CCC[C@H](NC(=O)COc2ccc(F)c(Cl)c2)C1,nt,nt,nt,nt,nt,8,nt
COc1ccc2c(c1)CCCN2C(=O)C1CCCN(S(=O)(=O)c2cccs2)C1 (stereo not drawn),nt,nt,nt,nt,nt,9,nt
O=C(Nc1ccc2[nH]ccc2c1)c1cc(-c2ccc(Cl)cc2)nc2ccccc12,nt,nt,nt,nt,nt,-14,nt
O=C1c2ccccc2C(=O)N1CSc1ncccn1,14,-7,nt,-3,36*,-13,-9
COC(=O)c1cc2c(c3c4ccccc4n(S(=O)(=O)c4ccc(OC)cc4)c13)C(=O)N(Cc1ccc(N(C)C)cc1)C2,nt,nt,nt,nt,nt,-14,nt
CCOC(=O)N1CCN(C(=O)c2ccc(Cn3c(=S)[nH]c4cc(OCC)c(OCC)cc4c3=O)cc2)CC1,-8,21,-24,13,37*,-9,-4
N/C(=N\OC(=O)/C=C/c1ccccc1Cl)c1ccccn1,-21,-113,-9,-62,-318,-10,-276
CCCC[C@@H]1C(=O)N2N=C(c3ccccc3)c3ccccc3[C@H]2N2N=C(c3ccccc3)c3ccccc3[C@@H]12,nt,nt,nt,nt,nt,-8,nt
O=C(N/N=C/c1ccsc1)c1ccccn1,-8,-39,-9,-54,-40,-35,nt
CCCCCOc1ccc(NC(=O)C(=O)NCCCn2ccnc2)cc1,-10,11,11,27,48*,4,53*
O=C(c1ccncc1)N1CCC(Oc2cccnc2)CC1,nt,nt,nt,nt,nt,-1,nt
CC(=C\c1ccccc1)/C=C1/SC(=O)N(CCCC(=O)Nc2ccc(C(=O)O)cc2)C1=O,-4,6,-7,7,75*,21,70*
CCC(=O)Nc1ccc2c(c1)OCCO2,2,6,-6,3,-3,-14,nt
C(=N\Nc1ccccc1)/c1nc2ccccc2s1,-8,-137,10,-93,-313,-53,-48
CCC(OC(=O)c1ccc(S(C)(=O)=O)c([N+](=O)[O-])c1)C(=O)NC1C2CC3CC(C2)CC1C3 (stereo not drawn),-23,nt,74,nt,nt,-9,nt
Cc1ccc(NC(=S)c2nc3ccccc3s2)cc1,-29,-117,-2,6,-368,14,-196
Cn1cc(SCC(=O)NCc2ccc(F)cc2)c2ccccc21,0,-9,1,2,40*,-14,-8
Cc1cc(C)cc(NC(=O)Nc2ccc(NC(=O)c3ccccc3O)cc2)c1,-2,14,nt,9,36*,0,37*
Oc1cccc(/C=N/Nc2cc(N3CCOCC3)nc(N3CCOCC3)n2)c1,5,-32,121,22,18,-34,nt
CCOc1ccc(Oc2c(Cl)cnn(Cc3cccc4ccccc34)c2=O)cc1,nt,nt,nt,nt,nt,28,nt
O=C(Cc1n[nH]c(=O)c2ccccc12)Nc1cc(Cl)ccc1-n1cncn1,18,-5,-10,-3,-1,5,nt
CCC(C(=O)Nc1ccccc1N1CCCC1)c1cccc(Cl)c1 (stereo not drawn),nt,nt,nt,nt,nt,-2,nt
Cc1ccc(N=c2c([N+](=O)[O-])nn(-c3ccc4c(c3)OCCO4)n2O)c(Cl)c1,nt,30,nt,nt,7,nt,nt
COc1cccc(NC(=O)N(C)C[C@H]2Oc3cc(C#Cc4ccncc4)ccc3S(=O)(=O)N([C@H](C)CO)C[C@H]2C)c1,13,nt,8,nt,nt,4,nt
CCCCN=C1NN=C(c2ccc3c(c2)OCCO3)CS1,-17,-34,nt,-27,-74,-20,nt
SMILES,H9c2 protect,Jurkat NFkB inh,TAG inh,Gli-Sufu antag,697 NFkB inh,COUP-TFII inh,697 NFkB conf
O=C1CCC[C@H]2C[C@H](NCc3cccc(Cl)c3)CC[C@]23CCCN13,nt,nt,nt,nt,nt,3,nt
CCN1C(=O)c2cccc3c(NC(=O)c4cccc(N5C(=O)CCC5=O)c4)ccc1c23,4,3,nt,15,36*,-28,40*
Cc1cc2c(cc1C)N(C(=O)CSc1nncn1C)C(C)(C)c1ssc(=S)c1-2,-2,30,nt,2,-3,28,nt
O=C1/C(=C/Nc2ccc3c(c2)OCO3)CCc2ccccc21,-24,-58,4,-77,-469,-13,-251
C[C@H]1[C@@H](OC(=O)NCCc2c[nH]c3ccccc23)CC[C@@]23CCCN2C(=O)CCC[C@@H]13,nt,nt,nt,nt,nt,-1,nt
Nc1nn(-c2ccccc2)c(N)c1N=Nc1ccc2c(c1)OCO2,-8,-10,nt,-118,-270,-43,-220
COc1ccc(S(=O)(=O)N2CCC(C)CC2)cc1OC,0,0,nt,7,0,8,nt
COc1ccc(-n2c(SCC(=O)NCCCSC)nnc2-c2ccncc2)cc1,nt,nt,nt,nt,nt,-11,nt
CCOC(=O)C1CCN(C(=O)c2ccccc2NC(C)=O)CC1,-10,11,4,7,39*,-2,8
COc1ccc2[nH]c(=O)c(CN(Cc3nnnn3Cc3ccc(F)cc3)CC3CCCO3)cc2c1 (stereo not drawn),32,10,2,5,6,-4,nt
CC(=O)c1c(C)[nH]c(C(=O)OCCOc2ccccc2)c1C,-27,-141,-39,-77,-253,10,-402
CCn1c(SCC(=O)Nc2ccccc2-c2ccccc2)nnc1-c1ccc(Cl)cc1,nt,nt,nt,nt,nt,-8,nt
CCCN1C(=O)c2ccccc2NC1c1ccc(OC)cc1O (stereo not drawn),3,0,6,23,-310,-25,-292
Cc1ccc(C)c(-n2nnnc2Sc2nnnn2-c2ccccc2)c1,9,43,-10,8,35*,-30,33*
COc1ccc(/C=C/c2ccccc2)cc1[C@H]1[C@H]2C=CC[C@@H](C)[C@@H]2C(=O)N1Cc1ccccc1,-10,20,-3,13,65*,8,32*
COc1cc(/C=C2/CC/C(=C/c3ccc(O)c(OC)c3)C2=O)ccc1O,70*,4,5,7,36*,-19,6
Cn1c(=O)c(=O)n(C)c2cc(S(=O)(=O)N3CCN(Cc4ccc(F)cc4)CC3)ccc21,nt,nt,nt,nt,nt,13,nt
COc1ccc(C(=O)C2(C(=O)NCc3ccccc3)CC(c3ccccn3)=NO2)cc1 (stereo not drawn),nt,nt,nt,nt,nt,-2,nt
Cc1ccc(C2=NN(C(=O)CSc3nc4ncc(Cl)cc4[nH]3)C(c3ccco3)C2)cc1 (stereo not drawn),-4,-20,4,3,-32,-15,nt
CCn1c(SCC(=O)Nc2cccc3ccccc23)nnc1-c1cccs1,nt,nt,nt,nt,nt,-3,nt
CCOc1ccccc1C=NNc1ccc([N+](=O)[O-])cn1,3,nt,7,-5,nt,8,nt
COc1ccc(/C=N\n2nnc3ccccc32)cc1,-18,-147,27,-134,-294,-61,-215
